High-throughput results: PubChem BioAssay, several laboratories
Only some compounds are listed: those with a hit (about 3.8% of all), similar ones and a draw of the others.
697 NFkB inh = inhibitors of the PMA/ionomycin-induced NF-kB reporter in 697 B cells | 697 B-cell NF-kB luciferase reporter, 16 h | inhibition, % at 4 µM | actives 0.33% (n = 330,000); in the data active means inhibition above about 35%
Jurkat NFkB inh = lowers PMA/ionomycin-induced NF-kB signal in Jurkat cells | PMA/ionomycin-induced NF-kB luciferase reporter, luminescence | inhibition, % at 4 µM | actives 0.53% (n = 330,000) | AID 435003; in the data active means inhibition above about 50%
Shn3 3UTR inh = Schnurri-3 reporter inhibition in Clone20 osteoblasts; Clone20 osteoblast Shn3 3'UTR firefly luciferase, 24 h; inhibition, % at 12.5 µM; actives 0.52% (n = 360,000);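 active means mean inhibition of at least 75% with every replicate also reaching 75%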
Gli-Sufu block = antagonists of Gli-Sufu signaling | AID 588413 | inhibition, % at 5 µM | actives 0.74% (n = 340,000) | Sufu-KO-LIGHT fibroblasts, Gli luciferase reporter luminescence;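 active means inhibition above about 55%, limit read from the data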
Mdm2 MdmX PPI = human Mdm2/MdmX binding inhibition. inhibition, % at 8 µM. actives 3% (n = 330,000). SaOS-2 split-luciferase Mdm2/MdmX complementation, luminescence;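 active means inhibition of at least 50% at 8 µM in the primary screen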
Target sequence (O15151 whole entry, looked up): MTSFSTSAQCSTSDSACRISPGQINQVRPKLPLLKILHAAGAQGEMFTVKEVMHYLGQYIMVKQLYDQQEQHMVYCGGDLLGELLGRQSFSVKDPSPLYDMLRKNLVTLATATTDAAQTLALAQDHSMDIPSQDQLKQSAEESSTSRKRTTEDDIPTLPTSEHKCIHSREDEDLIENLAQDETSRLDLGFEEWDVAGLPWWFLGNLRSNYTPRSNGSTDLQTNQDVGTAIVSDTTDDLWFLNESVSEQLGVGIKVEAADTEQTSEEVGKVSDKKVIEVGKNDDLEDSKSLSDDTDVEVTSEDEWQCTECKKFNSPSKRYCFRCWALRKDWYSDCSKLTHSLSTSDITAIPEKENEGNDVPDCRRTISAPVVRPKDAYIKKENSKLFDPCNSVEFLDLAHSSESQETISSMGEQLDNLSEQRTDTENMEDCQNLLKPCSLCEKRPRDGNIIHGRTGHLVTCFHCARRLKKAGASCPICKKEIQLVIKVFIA
Target sequence (Q00987 whole entry, looked up): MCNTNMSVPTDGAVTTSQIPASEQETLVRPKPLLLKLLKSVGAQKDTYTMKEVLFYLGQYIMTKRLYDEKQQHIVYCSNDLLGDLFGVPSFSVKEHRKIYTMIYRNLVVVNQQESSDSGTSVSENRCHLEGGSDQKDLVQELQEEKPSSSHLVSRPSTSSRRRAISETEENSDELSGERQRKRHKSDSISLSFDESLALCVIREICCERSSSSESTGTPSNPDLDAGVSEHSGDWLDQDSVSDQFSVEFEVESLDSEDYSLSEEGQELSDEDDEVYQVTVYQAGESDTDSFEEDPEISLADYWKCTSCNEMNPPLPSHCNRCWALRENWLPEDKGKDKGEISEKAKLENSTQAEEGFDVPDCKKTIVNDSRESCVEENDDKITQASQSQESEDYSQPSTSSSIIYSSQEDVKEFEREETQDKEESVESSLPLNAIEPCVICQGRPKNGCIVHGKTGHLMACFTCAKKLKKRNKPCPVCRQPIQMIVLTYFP
Mdm2-MdmX conf = confirmation of human Mdm2/MdmX interaction inhibitors | actives 55% (n = 10,000) | inhibition, % at 8 µM | shares compounds with Mdm2 MdmX PPI | Mdm2-MdmX binding, luminescent assay; in the data active means inhibition above about 40%
Full FLuc ctr = inhibits full-length luciferase, flagging false Mdm2/MdmX hits; AID 504607; actives 77% (n = 6,200); shares compounds with Mdm2 MdmX PPI; SaOS-2 full-length luciferase counterscreen, luminescence; inhibition, % at 8 µM;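 active means mean inhibition at 8 µM reaching about 37%, which flags the compound as non-specific, limit read from the data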;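 further: p53-null SaOS-2 cells with luciferase driven by a doxycycline-inducible promoter; compound on cells about two nights before reading with doxycycline added after day one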
Numbers stand for hits; - = inactive; . = no result given.

SMILES	697 NFkB inh	Jurkat NFkB inh	Shn3 3UTR inh	Gli-Sufu block	Mdm2 MdmX PPI	Mdm2-MdmX conf	Full FLuc ctr
COc1cnc(-c2ccccn2)nc1N(C)C	-	-	89	-	72	79	42
CCN(CC)CCNC(=O)c1ccc(NC(=O)C2CCN(c3ncnc4sc(C)c(C)c34)CC2)cc1	-	-	-	-	91	61	-
O=C(Nc1ccccc1O)c1c(O)c2c([nH]c1=O)CCCC2	-	-	-	-	-	.	.
NC(=O)c1nnsc1-c1ccco1	.	.	-	-	.	.	.
COc1cc(CN2CCCC(CO)(Cc3ccccc3C)C2)cc2c1OCO2 (centres undefined)	-	-	-	-	-	.	.
Cc1cc(C)cc(S(=O)(=O)c2cn(C)c3cc(N4CCN(C)CC4)c(F)cc3c2=O)c1	-	-	-	-	96	-	.
CCOC(=O)C1=C(CCl)NC(=O)NC1c1ccc2c(c1)OCO2 (centres undefined)	-	-	-	-	59	-	.
Cc1ccc(S(=O)(=O)C(NC(=O)c2ccccc2)=C(Cl)Cl)cc1	-	-	-	-	65	-	.
Cc1ccc(C(=O)NC(=S)N(C)C2CCCCC2)cc1	-	-	-	-	-	.	.
Cc1cc[n+](CC(=O)c2ccc3c(c2)OCCO3)cc1	-	-	-	-	-	.	.
COc1ccc(COc2cc(-c3cccc(OC)c3)nc3ccc(NC(=O)c4ccc(OC)cc4)cc23)cc1	-	-	-	-	52	40	62
Oc1ccccc1C=NCCN1CCN(CCN=Cc2ccccc2O)C1c1ccccc1O (centres undefined)	.	.	-	-	.	.	.
N/C(=N\OC(=O)CSc1ccccc1)c1ccncc1	-	-	-	-	-	.	.
CCOC(=O)c1ccc2ncc(C(=O)OCC)c(Nc3ccc(N4CCOCC4)cc3)c2c1	-	-	-	-	68	55	55
CN1CCN(c2ccc(NC(=O)c3ccc(-c4ccc(Br)cc4)o3)cc2)CC1	-	-	-	-	77	-	81
CCCN(CCC)c1nc(-c2ccccn2)nc2ccccc12	-	-	-	-	83.1	84.7	-
CCN1CCN(C(=O)c2ccc(CS(=O)(=O)Cc3ccccc3C)o2)CC1	-	-	-	-	-	.	.
COc1ccc(CCn2nnc3ccccc3c2=O)cc1OC	.	.	-	.	.	.	.
Cc1ccc(NC(=O)c2cc(S(=O)(=O)N3CCc4ccccc43)cn2C)cc1C	-	-	-	-	55	-	.
COc1ccc(CCNC(=O)C(=O)NCC2CCCN2S(=O)(=O)c2ccccc2)cc1OC (centres undefined)	-	-	-	-	52	-	.
C=CCS(=O)(=O)c1nc2ccccc2s1	-	-	-	-	63	-	42
Oc1ccc(Cl)cc1/C=C/c1ccc2cccc(O)c2n1	-	-	-	-	60.2	-	62.8
COc1cccc(C(=O)N2CCN(Cc3ccccc3C(F)(F)F)CC2)c1	-	-	-	-	-	.	.
Cc1sc2nc(CN3CCOCC3)nc(NS(=O)(=O)c3cc(Cl)ccc3Cl)c2c1C	-	-	-	-	-	.	.
c1ccc([C@H]2CNCCN2CCc2cccc3ccccc23)cc1	-	-	-	-	57.1	-	.
CCN1C(=O)[C@H]2[C@@H](c3ccc(-c4ccc(F)cc4)c(OC)c3)N[C@@](Cc3ccccc3)(C(=O)OC)[C@H]2C1=O	-	-	-	-	58.0	-	.
COc1cc(-c2cc3nc4ccccc4n3c(N)c2C#N)cc(OC)c1OC	-	-	.	-	77	64	93
